TRHR agonist: qHTS for Small Molecule Agonists and Allosteric Enhancers of Human TRH Receptor: Primary Screen for Agonists. Thyrotropin-releasing hormone receptor (Homo sapiens), P34981. TRHR cells, calcium flux fluo-8, FDSS agonist mode. activation, % at 2 µM. 360,000 tested, 0.18% active; also: 0% is about no effect
Target sequence (P34981 whole entry, looked up): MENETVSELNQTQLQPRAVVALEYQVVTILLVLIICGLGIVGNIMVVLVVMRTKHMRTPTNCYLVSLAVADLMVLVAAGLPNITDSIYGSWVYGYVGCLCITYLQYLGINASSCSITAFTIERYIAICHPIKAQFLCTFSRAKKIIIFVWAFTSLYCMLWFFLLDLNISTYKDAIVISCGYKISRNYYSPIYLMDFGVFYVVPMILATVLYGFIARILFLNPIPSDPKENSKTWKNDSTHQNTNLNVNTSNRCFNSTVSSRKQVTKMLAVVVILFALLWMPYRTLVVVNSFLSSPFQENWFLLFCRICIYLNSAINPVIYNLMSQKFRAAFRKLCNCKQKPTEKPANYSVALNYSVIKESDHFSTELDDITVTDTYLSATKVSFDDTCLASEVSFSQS
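Fluo-8-loaded TRHR cells; 10 s baseline, compound added, kinetic Ca2+ fluorescence read 1/s, agonist mode.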
D1 ag: Allosteric Agonists of the Human D1 Dopamine Receptor: qHTS | D(1A) dopamine receptor (Homo sapiens), P21728 | HEK293 T-REx D1 cells, calcium flux, agonist mode | activation, % at 2 µM | 360,000 tested, 1% active; also: 0% is about no effect
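Agonism was scored from calcium flux recorded over 180 s (1 read/s) after pintool compound addition, following a 10-cycle baseline. Cells were inducible force-coupled HEK293 TREx D1, plated overnight at 30 C and loaded with no-wash calcium dye.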
D1 potentiator: Potentiators of Human D1 Dopamine Receptor: qHTS; D(1A) dopamine receptor (Homo sapiens), P21728; HEK293 TREx D1 cells, calcium flux, dopamine EC20 potentiation; 360,000 tested, 0.036% active; potentiation, % at 10 µM; in the data active = potentiation above about 30%; also: 0% is about no effect
D1 antagonist: Antagonist of Human D 1 Dopamine Receptor: qHTS | D(1A) dopamine receptor (Homo sapiens), P21728 | HEK293 TREx D1 cells, calcium flux, dopamine EC80; active compounds read low | activity change, negative = inhibition, % at 10 µM | 360,000 tested, 3.2% active | AID 504652, 2011; in the data active = activity change below about -30%; also: % is scaled to controls: 0 for no effect and ±100 for the full control effect
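Tetracycline-induced HEK293 Trex D1 cells, force-coupled to calcium, dye-loaded; compounds added and read 180 s, then EC80 dopamine added and calcium flux tracked kinetically another 180 s.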
TRHR enhancer: qHTS for Small Molecule Agonists and Allosteric Enhancers of Human TRH Receptor: Primary Screen for Enhancers; enhancement, % at 2 µM; AID 493056, 2011; Thyrotropin-releasing hormone receptor (Homo sapiens), P34981; TRHR cells, fluo-8 calcium fluorescence, EC20 TRH enhancement; 360,000 tested, 0.66% active; in the data active = enhancement above about 30%; also: 0% is about no effect
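Enhancer read-out: after compound pinning and an initial kinetic agonist-mode read, an EC20 of TRH (10 nM final) was injected and fluo-8 calcium signal (Ex 480/Em 530) followed at 1 s/cycle for 100 cycles in TRHR-expressing cells.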
The depositor's hits bear a star; . = not tested or not shown; ! = not confirmed by another sample. Compounds with a hit are over-represented: about 4.7% of the library has one in this group of screens. Rule as the data show it, unless noted: active = activation above about 30%; inactive = the rest.

SMILES	TRHR agonist	D1 ag	D1 potentiator	D1 antagonist	TRHR enhancer
CC(C)(C)c1cc(=O)[nH]c(SCc2ccccc2Cl)n1	-0.9	6.4	5.2	9.7	0.0
Clc1ccccc1-c1nnc(-c2ccccc2CNc2ccc(Br)cc2)o1	0.4	2.3	0.3	-2.8	1.8
Cc1cc(C)n(-c2ccc(C(=O)Nc3cc(S(=O)(=O)N(C)C)ccc3Cl)cc2)n1	-1.5	3.7	-5.5	-30.3*	9.3
O=S(=O)(c1ccccc1)N1CCN(c2ccnc3cc(Cl)ccc23)CC1	-0.1	6.8	9.7	-40.6*	-1.7
Cc1ccccc1-c1noc(-c2cc(C(C)C)[nH]n2)n1	0.7	0.3	-3.3	14.1	-0.8
O=C(Nc1cc(S(=O)(=O)N2CCCCC2)ccc1Cl)c1ccccc1NS(=O)(=O)c1ccc(F)cc1	2.7	16.8	-3.1	-33.0*	-1.6
CCOCCn1c(SCc2ccc(F)cc2)nc2c1c(=O)[nH]c(=O)n2C	-0.6	0.3	-1.6	1.6	-4.4
COc1ccccc1N1CC(C)(C)C(=O)N(C(=O)c2ccc(Cl)cc2)C1=S	1.3	5.7	-3.1	-18.1	2.1
O=c1cc(-c2ccccc2)nc2n1Cc1ccccc1-2	0.6	1.0	-0.6	-5.3	31.3*
O=c1[nH]c(-c2ccc(Cl)cc2)nc2c1cnn2-c1ccccc1	-0.3	2.6	-1.9	9.0	2.5
C=CCc1cccc2cc(-c3nc4ccc(C)cc4[nH]3)c(=O)oc12	8.0	65.7*	2.9	-41.9*	-7.9
O=C(CCN1C(=O)C2CCCCC2C1=O)N1CCN(S(=O)(=O)c2cccc(F)c2)CC1 (stereo not given)	0.2	0.4	-7.0	-15.5	29.9
Cc1cccc(C)c1NC(=O)C(NC=O)c1ccc(N(C)C)cc1 (stereo not given)	-0.1	1.7	-3.0	-8.4	-1.8
O=C(c1cc(-c2ccc(Cl)cc2)on1)N(Cc1ccc(F)cc1)Cc1ccco1	2.5	30.4*	-0.5	-39.0*	-0.9
CC(NC(=S)NC1CCC(C(C)(C)C)CC1)c1ccccc1 (stereo not given)	-0.3	10.9	-2.4	6.6	2.6
CC(C)[C@H](NC(=O)N1c2ccccc2NC(=O)[C@@H]1C(C)C)C(=O)N1CCC(C(=O)O)CC1	-0.6	5.5	13.4	4.1	5.4
COc1ccccc1C1C=C(c2ccc(Cl)cc2)Nc2nc(-c3ccc(Cl)cc3)nn21 (stereo not given)	1.7	10.5	-1.7	-12.0	-1.1
Cc1[nH]c2ccccc2c1/C=C/C(=O)c1ccccc1	8.3	41.3*	-3.1	-19.8	-0.3
CCc1cccc(C)c1NC(=O)C1CCCN1S(=O)(=O)c1cccc2nsnc12 (stereo not given)	0.4	2.8	-1.6	1.3	5.5
Cc1cccc(NC(=O)c2cccc(OC(=S)N3CCOCC3)c2)c1C	-1.2	2.0	-3.9	-32.2*	-5.0
CS(=O)(=O)N1Cc2ccccc2CC1C(=O)O (stereo not given)	0.1	3.2	-9.3	-43.3*	-1.2
O=C(NCCc1ccccc1)c1ccccc1F	0.3	4.4	-5.5	-36.1*	-2.1
Cc1ccnc(NS(=O)(=O)c2ccc(N3C(=O)Nc4ccccc4N3O)cc2)c1	0.0	2.7	-4.8	12.3	1.6
CCOC(=O)CNC(=O)Cn1nc(N2CCN(c3ccccc3)CC2)ccc1=O	0.2	1.5	-3.0	5.9	2.0
Cc1ccc(SCC(=O)OCC(=O)NC2CCCCCC2)cc1	1.8	0.2	-8.3	-0.3	9.7
SMILES	TRHR agonist	D1 ag	D1 potentiator	D1 antagonist	TRHR enhancer
COc1ccccc1NC(=O)C1=C(C)Nc2nc3ccccc3n2C1c1cccc(OC)c1OC (stereo not given)	0.2	-0.4	2.4	13.9	-0.6
CCOC(=O)N1CCN(S(=O)(=O)c2ccc(C(=O)N(CCCN(C)C)c3nc4ccc(OC)cc4s3)cc2)CC1	0.0	8.2	-1.1	31.0	0.1
O=C(COC(=O)/C=C/c1ccc(C(F)(F)F)cc1)NC1CC1	0.8	8.6	1.0	-25.8	16.5
CN(C)c1ccc(/C=C2\C(=N)N3N=C(CC(=O)N4CCCCC4)SC3=NC2=O)cc1	30.6*	36.5*	0.9	7.9	0.6
CN(C)S(=O)(=O)c1cccc(NC(=S)NCc2ccco2)c1	1.8	11.3	-0.5	6.2	38.5*
COCCN(Cc1nc(-c2ccc(-c3ccccc3)cc2)oc1C)C(C)C	0.1	6.1	-7.8	-14.2	-3.4
COc1ccc(NC(=O)Cn2c(=O)n(Cc3ccccc3)c(=O)c3sc4ccccc4c32)cc1	0.8	2.8	2.0	-30.3*	35.5*
CCN(CCNCC(O)COc1ccccc1C(C)C)c1cccc(C)c1 (stereo not given)	2.0	56.0*	14.1	-27.4	3.6
CC(=O)Nc1ccc(C(=O)Nc2ccc3c(c2)OCO3)cc1	0.2	3.4	-1.4	-30.6*	-6.0
CCCCOc1ccc(C(=O)N(Cc2nc(-c3ccc(Cl)cc3)no2)C(C)C)cc1	3.6	28.8	4.1	-5.5	-3.1
CN(C)CCCN(C(=O)c1ccc(C(=O)c2ccccc2)cc1)c1nc2cc3c(cc2s1)OCO3	1.8	62.2*	3.3	-7.4	1.3
O=C(COC(=O)CSc1ccc(F)cc1)NCC1CCCCC1	-0.1	3.0	-4.3	-37.3*	2.8
COC(=O)c1ccccc1NC(=O)Cn1c(=O)n(-c2cccc(OC)c2)c(=O)c2c(C)c(C(=O)N(C)C)sc21	-0.3	19.4	-2.9	-35.0*	1.9
Cc1cnc(C(=O)OCC(=O)c2ccc(Br)s2)cn1	-0.1	3.5	7.1	2.7	2.6
CC(C)(C)C1CCc2nc(NC(=O)Cc3ccccc3)sc2C1 (stereo not given)	0.0	3.8	3.3	8.1	8.2
COc1ccc(CCNCc2c(OC)ccc3ccccc23)cc1OC	-0.5	37.8*	-1.2	-28.1	3.8
Cc1ccccc1N(C(=O)c1csnn1)C(C(=O)NC1CCCCC1)c1ccncc1 (stereo not given)	-1.0	1.0	-3.3	8.8	31.5*
CCN(Cc1ccccc1)S(=O)(=O)c1ccc(C(=O)N(CCCN(C)C)c2nc3ccc(F)cc3s2)cc1	0.4	4.6	-7.3	-5.9	-2.0
CCC(C)[C@H](NS(=O)(=O)c1ccc(C)cc1)C(=O)N1CCC(C(=O)N2CCC(C(N)=O)CC2)CC1 (stereo not given in full)	-0.1	0.8	-5.0	8.1	-1.8
CCC(NC(=O)c1ccc2nc(Cc3ccc(OC)cc3)oc2c1)c1ccncc1 (stereo not given)	0.7	20.6	-8.5	-41.1*	-2.7
CCC(=O)Nc1sc2c(c1C(=O)Nc1cccc(C)c1)CCCC2	-0.2	0.1	-3.4	-5.4	-1.4
CCOc1ccc(NC(=O)NCCN2CCN(c3ccccc3F)CC2)cc1	0.3	4.2	-23.0	-60.8*!	10.2

Screens as filed in PubChem.
